This is an account of results in PubChem BioAssay AID686979 (National Center for Advancing Translational Sciences (NCATS), 2013).

Among all 420,000 compounds or so, about 50,000 (12%) were called active. Inconclusive results (about 26%) are left out. This is one part of a sample in which actives are shown more often than they occur. Unmarked numbers belong to inactive results. The call rests on the fitted dose curve; in most records, active means well fitted inhibition curve with a large enough effect; inconclusive means small, poorly fitted or top-dose-only effect; inactive means flat fitted curve, though single readings scatter.
On the % scale 0 is the no-effect control and ±100 the full control effect; potency means the concentration at half of the fitted maximal effect.

The nature of the experiment: qHTS for Inhibitors of human tyrosyl-DNA phosphodiesterase 1 (TDP1): qHTS in cells in presence of CPT. Further: nearly all actives have a fitted effect of over 55% in size. The note with it: chicken DT40 Tdp1-/-;hTDP1 cells + 20 nM CPT, ATP luminescence, 48 h; series mostly up to 46.2 µM; activity change, negative = growth inhibition: at the top concentration. The procedure, abridged: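 Chicken DT40 Tdp1-/- cells complemented with human TDP1, 400 cells/well, exposed to compounds plus 20 nM camptothecin for at least 48 h at 37 C; viability read as ATP content by CellTiter-Glo luminescence.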
Regarding `CCc1cc(=O)oc2c(C)c(OCC(=O)N3CC[C@@]4(O)CCCC[C@H]4C3)ccc12`, the “activity change, negative = growth inhibition” value is -1.84%.
Consider `CCN(CC)C(=O)CSc1nc2ccsc2c(=O)n1Cc1ccccc1Cl`, for which the Potency was 18.4 µM (active).
Regarding `COc1ccc(-c2csc(Cc3nc(O)cs3)n2)cc1`, the Potency was 18.4 µM (active).
As for `OCC(O)CN(c1ccccc1)c1ccccc1` (configuration not stated), the “activity change, negative = growth inhibition” value was -5.37%.
Still for that read-out and setting: as for `COc1ccc(C2CC(c3cccs3)=NN2C(=O)CCC(=O)O)cc1OC` (configuration not stated), the figure is 6%; as for `COC(=O)c1sc2ncccc2c1OCc1ccc(Cl)cc1Cl`, -28.6%.
For `COCCNC(=S)Nc1cc(S(=O)(=O)N2CCOCC2)ccc1N1CCCCC1`, the Potency is 20.6 µM (active).
For `CCN(CC)S(=O)(=O)c1ccc(Cl)c(C(=O)NCCN2CCOCC2)c1`, the “activity change, negative = growth inhibition” value was 10.4%.
Still for that read-out and setting: the value for `C[C@H](CO)N1C[C@H](C)[C@H](CN(C)C(=O)c2ccncc2)OCc2ccccc2-c2c(n(C)c3ccccc23)C1=O` was -22.7%; that for `Cc1ccc(CNC(=O)Cc2cn(C)c3ccccc23)cc1` was 18.9%.
Still for that read-out and setting: the value for `COc1cc(/C=C/C(=O)OCC(=O)c2ccccc2)cc(OC)c1OC` was -24.3%; that for `CCn1c(=S)[nH]c2cc(S(=O)(=O)N3CCOCC3)ccc21` was 13.2%.
The same measure, in the same setting: as for `O=C(CN1C(=O)c2ccccc2C1=O)NCc1ccc(C(=O)O)cc1`, the figure is 0.562%; as for `Cn1c(=O)c(CCc2ccccc2)nc2cnc(Nc3ccccc3)nc21`, 6.87%.
Take `CCCn1c(C(C)Nc2nc(-c3ccc(C)cc3)cs2)nc2cc(Cl)c(N3CCCCC3)cc21` (configuration not stated): the “activity change, negative = growth inhibition” value was -17.2%.
`O=C(CN1CCCCCC1)Nc1ccc(Cl)cc1F`: the “activity change, negative = growth inhibition” value is -10.8%.
Same read-out and setting: the value for `Cn1c2c(c(=O)n(C)c1=O)C(c1cccc(F)c1)C(C#N)=C(N)O2` (configuration not stated) was 12.8%; that for `Cc1ccc(-c2c3c(=O)n(C)c(=O)n(C)c3cn2-c2ccccc2O)cc1` was -1.44%.
For the compound `COCCCNCC(=O)Nc1sc(C)c(C)c1C(=O)OC`, the “activity change, negative = growth inhibition” value was -13.3%.
Still for that read-out and setting: as for `O=C(Nc1ccc(S(=O)(=O)Nc2nccs2)cc1)c1cccc(S(=O)(=O)N2CCOCC2)c1`, the figure is -2.77%; as for `CCc1ccc(NC(=O)N2CCc3ccccc3C2)cc1`, -21.3%; as for `CS(=O)(=O)N(CC(=O)Nc1ccc(F)cc1)C1CCCCC1`, 1.39%.
Consider `Cn1ccc(=Nc2ccc(NC(=O)c3ccc(N=c4ccn(C)c5ccc([N+](=O)[O-])cc45)cc3)cc2)cc1`, for which the Potency was 3.66 µM (active).
With `CCOc1ccc(-n2c(C)nc3c(cnn3-c3ccc(C)cc3)c2=O)cc1`, the Potency was 5.17 µM (active).
With `C[N+](C)(C)CCNC(=O)c1c[nH]c2ccccc12`, the “activity change, negative = growth inhibition” value was 2.23%.
The same measure, in the same setting: as for `CCOCCCNC(=O)C1(O)c2cc(Br)ccc2NC(=O)N1c1ccc(C)c(C)c1` (configuration not stated), the figure is 9.66%.
For the compound `N#CCCN(C(=O)COC(=O)C1CCN(c2ccc(C(F)(F)F)cn2)CC1)c1ccc(F)cc1`, the “activity change, negative = growth inhibition” value was -17.8%.
`COc1ccc(-n2nc3c(N4CCC(C(=O)NCc5ccccc5)CC4)nnc(C)c3c2C)cc1`: the “activity change, negative = growth inhibition” value was -21.8%.
On the same count and under the same terms, as for `FC(F)(F)c1ccc2c3n(nc2c1)CCN=C3c1ccc(Cl)cc1`, the figure is -26.9%; as for `Cc1cnc(NC(=O)Cn2cnc3c2c(=O)n(C)c(=O)n3C)s1`, 7.56%.
As to `CS(=O)(=O)N1CCN(C(=O)c2cc3ccccc3oc2=O)CC1`, the “activity change, negative = growth inhibition” value was 1.63%.
On the same count and under the same terms, as for `CCNC(=O)c1cc2n(n1)CCCN(Cc1ccc(C)cc1)C2=O`, the figure is -16.7%.
Consider `CCC(C)Sc1nc2c(cnn2-c2ccc(F)cc2)c(=O)[nH]1` (configuration not stated), for which the “activity change, negative = growth inhibition” value was -4.36%.
Same read-out and setting: as for `Fc1ccccc1/C=N/n1c(-c2cccnc2)n[nH]c1=S`, the figure is 5.67%.
For the compound `Cc1ccc(-c2cc(=O)c3ccc(F)cc3[nH]2)cc1`, the Potency is 18.4 µM (active).
`O=C(O)c1ccc([N+](=O)[O-])cc1Sc1ccsc1`: the “activity change, negative = growth inhibition” value was -11.6%.
On the same count and under the same terms, as for `CN1C(=O)c2ccc(C(=O)Nc3ccc(Br)cn3)cc2C1=O`, the figure is -2.38%.
On to `COc1ccc(Cc2nnc(SCC(=O)Nc3ccc(C)c(Cl)c3)[nH]c2=O)cc1`, for which the “activity change, negative = growth inhibition” value is 3.75%.
Same read-out and setting: as for `C[C@@H]1ON(C)[C@H]2C[C@H]3c4cc(N5CCN(C)CC5)ccc4CCN3C(=O)[C@@H]12`, the figure is -7.89%.
`O=C(/C=C/c1ccccc1)c1ccccc1O`: the Potency is 10.3 µM (active).
Consider `COc1ccc(-c2noc(CSc3nc4ccc(C)cc4[nH]3)n2)cc1`, for which the Potency was 20.6 µM (active).
Consider `COc1ccc(N=C2C=CC(=O)O2)cc1`, for which the Potency is 5.17 µM (active).
In the case of `Cc1ccc(C2=NN(C)c3nc4ccccc4n3C2)cc1`, the Potency was 18.4 µM (active).
On to `COc1ccccc1OCCOc1ccc(/C=C2\C(=N)N3N=C(C)SC3=NC2=O)cc1`, for which the Potency entry was “inactive”.
In the case of `Cn1cc(S(=O)(=O)N2CCN(c3ccc(F)cc3)CC2)c(=O)n(C)c1=O`, the “activity change, negative = growth inhibition” value was 1.72%.
For `COc1ccc(CNC(=O)c2ccc3c(c2)nc2n3CCOC2)c(OC)c1`, the “activity change, negative = growth inhibition” value was 1.11%.
Regarding `COc1ccc(CN(C)CCn2cc(C(=O)N3CCSCC3)nn2)cc1C`, the “activity change, negative = growth inhibition” value is 11.4%.
Same read-out and setting: the value for `CCc1ccc(N2CC(C(=O)N3CCCCCC3)CC2=O)cc1` (configuration not stated) was 2.2%.
Turning to `Cn1ccsc1=NC(=O)c1cc(S(=O)(=O)N2CCOCC2)ccc1Cl`, the “activity change, negative = growth inhibition” value is 0.0181%.
Regarding `CCCCCC(=O)N1C[C@H](O)[C@@H](n2cc(COC(=O)c3ccccc3)nn2)C[C@@H]1c1ccc(C)cc1`, the Potency was 0.82 µM (active).
As to `COc1ccc(NC(=O)N2CCCC(c3nc(-c4ccc(F)cc4)no3)C2)cc1` (configuration not stated), the “activity change, negative = growth inhibition” value is -12.4%.
On the same count and under the same terms, as for `Cc1ccccc1CN1C(=O)CSCC1(C)C(=O)Nc1c(C)cccc1C` (configuration not stated), the figure is -1.64%.
